Compound activity from PubChem.
The full list was thinned out, with hits kept by preference.
CBX7 AlphaScr: CBX7 inhibition, primary AlphaScreen. O95931. AlphaScreen His6-CBX7 / biotin-H3K27me3 peptide binding; stronger effect = lower value. normalised signal (fraction of DMSO) (no concentration beside the values). actives 1.1% (n = 66,000); in the data active = normalised signal below about 0.5
Target sequence (O95931 whole entry, looked up): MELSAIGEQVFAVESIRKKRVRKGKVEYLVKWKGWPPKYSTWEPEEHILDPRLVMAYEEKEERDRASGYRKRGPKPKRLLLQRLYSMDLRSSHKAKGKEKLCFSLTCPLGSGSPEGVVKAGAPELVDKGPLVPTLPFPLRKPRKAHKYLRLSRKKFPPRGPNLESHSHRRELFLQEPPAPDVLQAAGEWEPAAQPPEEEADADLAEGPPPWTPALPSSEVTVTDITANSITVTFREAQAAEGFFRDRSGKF
Of the large screens only hits and unclear results are named; the others gave an inactive call.

O=C1CC(c2ccccc2)Sc2ccccc2N1Cc1ccccc1F (configuration not stated)	none
COCCN1Cc2cccc(C(=O)Nc3ccc(C)c(C)c3)c2C1=O	none
O=C1CC(Cc2ccc(Br)cc2)C(=O)N1c1ccccc1 (configuration not stated)	none
COc1ccc(CNCCC(c2ccccc2)c2ccc3c(c2)OCO3)cc1 (configuration not stated)	none
COc1ccc(NC(=O)c2ccc(CNc3c(NC4CCCC4)c(=O)c3=O)cc2)c(OC)c1	none
COc1ccc(NC(=O)Cc2nn(C)c(=O)c3ccccc23)cc1	none
Cc1nc(N)sc1-c1csc(Nc2ccc(Cl)cc2)n1	CBX7 AlphaScr 0.383
COc1cc(OC)cc(-c2nnc(NC(=O)c3ccc(S(=O)(=O)N4CCC(C)CC4)cc3)o2)c1	none
Oc1ccc(-c2nc(-c3ccc(-c4ccccc4)cc3)c(-c3ccc(-c4ccccc4)cc3)[nH]2)cc1	none
COCc1nc2ccccc2n1Cc1ccccc1	none
CCCCN(C)S(=O)(=O)c1ccc(C(=O)Nc2c(C(=O)OCC)oc3ccccc23)cc1	none
Cc1cc2ncn(CC(O)COC3CCCCC3)c2cc1C (configuration not stated)	CBX7 AlphaScr 0.0441
CCOC(=O)c1cc(-c2ccccc2)n(-c2cccc(C(=O)NCc3ccccc3)c2)c1C	none
COCCNC(=O)CNC(=O)c1nn(-c2ccc(OC)c(OC)c2)c(=O)c2ccccc12	none
CN(C)c1ccc(Nc2nc(-c3ccccc3)cs2)cc1	CBX7 AlphaScr 0.34
O=C(CN1C(=O)COc2ccc(Cl)cc21)NCc1ccc(F)cc1	CBX7 AlphaScr 0.421
O=C(Nc1nnc(C2CC2)o1)c1ccc(S(=O)(=O)N2CCCCC2)cc1	CBX7 AlphaScr 0.012
COc1ccc(-n2cnc3cc(NS(=O)(=O)c4ccccc4)ccc32)cc1	none
COc1ccc(Cl)cc1NC(=O)c1c(NCc2cccs2)sc2c1CCCC2	none
COc1ccc(-c2nnc(NC(=O)c3ccc(S(=O)(=O)N4CCC(C)CC4)cc3)o2)c(OC)c1	none
CCOC(=O)c1cnc2c(OC)cccc2c1N1CCN(c2ccccc2)CC1	none
CCOc1ccc(OCC)c(NC(=O)C2CCCN(S(=O)(=O)c3cccc4cccnc34)C2)c1 (configuration not stated)	none
c1ccc(-c2nnc(-c3ccccn3)nc2-c2ccccc2)cc1	CBX7 AlphaScr 0.05
CCCCN(CC)S(=O)(=O)c1ccc(C(=O)Nc2nnc(C)o2)cc1	CBX7 AlphaScr 0.024
CCC(=C(c1ccc(OC)cc1)c1ccc(OC)cc1)c1cn(CC(O)CN2CCN(C)CC2)c2ccccc12 (configuration not stated)	CBX7 AlphaScr 0.35
COc1ccc(OC)c2[nH]c(=O)c(CCNC(=O)c3cc4ccccc4o3)cc12	none
Cc1nnc(NC(=O)c2ccc(S(=O)(=O)N3CCC(C)CC3)cc2)o1	CBX7 AlphaScr 0.028
COc1cccc(-c2nn(C)c3sc(C(=O)Nc4cccc(C)n4)cc23)c1	none
Cc1ccc2c(c1)N(CCC(=O)NCC1CCCO1)C(=O)CO2 (configuration not stated)	none
Cc1cc(Sc2ccc(Cl)cc2)nc2ccccc12	none
CCOC(=O)c1cnc2ccc(C)cc2c1Nc1cccc(C)c1	none
CCOc1ccc2nc(N3CCCC(C(=O)N4CCN(c5ccccc5)CC4)C3)sc2c1 (configuration not stated)	none
CCC1CCCCN1S(=O)(=O)c1ccc(C(=O)Nc2nnc(-c3ccc(Cl)s3)o2)cc1 (configuration not stated)	CBX7 AlphaScr 0.38
Cc1c(-c2ccccc2)nc2sc3c(c2c1N)CCCC3	CBX7 AlphaScr 0.47
CCCCOc1cccc(-c2nc3c(C(=O)OC)c[nH]n3c2NC2CCCC2)c1	CBX7 AlphaScr 0.2
COc1ccc(N(C)S(=O)(=O)c2ccc3c(c2)CC(C)N3C(C)=O)c(OC)c1 (configuration not stated)	none
Cc1cc2nc(-c3cc(NC(=O)c4cccc(Br)c4)ccc3O)oc2cc1C	none
CC1CCCC(NC(=O)CCN2C(=O)COc3ccccc32)C1C (configuration not stated)	none
Cc1cccc(C)c1Nc1c(-c2cccs2)nc2ccccn12	none
COc1ccc(N(CC(=O)Nc2ccc(C(C)C)cc2)S(=O)(=O)c2c(C)nn(C)c2C)cc1	none
Cc1nc2[nH]onc2c2nccc(=O)c12	none
Cc1ccc(-c2nc3cnccn3c2NC2CCCC2)cc1	none
Cc1cc(C)c(Cc2c(C)nc3c(C(=O)NCCC(C)C)cnn3c2C)c(C)c1	none
COc1cccc(-c2cc(C(=O)Nc3cccnc3)no2)c1	none
Cc1c(C)n(CC(O)CNCc2ccccc2)c2ccccc12 (configuration not stated)	none
COc1ccc(OC)c(NC(=O)c2c(NCc3cccs3)sc3c2CCC3)c1	none
N#Cc1nc(COc2ccccc2)oc1NCc1ccc(F)cc1	none
COc1ccc(NC2c3ccccc3C(=O)N2c2ccc(Cl)cc2)cc1OC (configuration not stated)	none
CCOc1ccc(NC(=O)c2cnc(Nc3ccc(OC)cc3)c3ccccc23)cc1	none
CCOC(=O)c1cnc2ccc(OC)cc2c1Nc1ccc2c(c1)OCCO2	CBX7 AlphaScr 0.47
O=S(=O)(c1ccc(Cl)cc1)N(CCCN1CCOCC1)Cc1cccs1	CBX7 AlphaScr 0.49
Cc1ccc(NS(=O)(=O)c2ccc3c(c2)CCN3C(=O)C2CCC2)c(Br)c1	none
Clc1ccc2nc(-c3ccccc3)c(-c3ccccc3)nc2c1	none
CCOc1ccccc1C(=O)Nc1ccc2nc(N3CCCCC3)cc(C)c2c1	none
Cc1ccc(Cn2cc(CCC(=O)NCc3ccccc3)c3ccccc32)cc1	none
CCc1ccc(NS(=O)(=O)c2ccc3[nH]cc(C(=O)NCc4ccccn4)c(=O)c3c2)cc1	none
Cc1ccc(N(C)C(=O)CN(C)S(=O)(=O)c2cccc3cccnc23)cc1	none
CCCCN(CC)S(=O)(=O)c1ccc(C(=O)Nc2ccc(-c3nc4ccccc4[nH]3)cc2)cc1	none
COc1ccc(OCC(O)Cn2c(=N)n(CCN3CCOCC3)c3ccccc32)cc1 (configuration not stated)	none
O=C(c1cnc(N2CCN(c3ncccn3)CC2)c2ccccc12)N1CCCC1	none
CCN(CCCNC(=O)C1CC(=O)N(CCc2ccccc2)C1)c1cccc(C)c1 (configuration not stated)	none
Cc1ccc(CCNC(=O)CN2C(=O)COc3ccc(C(C)(C)C)cc32)cc1	none
COc1ccc(OC)c(NC(=O)c2c(NCc3cccs3)sc3c2CCCC3)c1	none
O=C1CC(c2nc3ccccc3n2CCc2ccccc2)CN1c1ccccc1 (configuration not stated)	none
COc1ccc(CN2CCCC(C(=O)Nc3c(C)cccc3C)C2)cc1OC (configuration not stated)	none
O=C1Nc2cc(Cl)ccc2Oc2cc([N+](=O)[O-])cc(Oc3ccccc3)c21	none
COCCNC(=O)C1CCCN(S(=O)(=O)c2c(C)noc2/C=C/c2cccs2)C1 (configuration not stated)	none
Cc1cc(C)cc(C(=O)Nc2cccc(-c3nc4ncccc4o3)c2)c1	none
CCOc1ccc(Nc2nc(-c3sc(NC(=O)c4ccccc4)nc3C)cs2)cc1	CBX7 AlphaScr 0.42
O=C(COc1ccc(Cl)cc1)Nc1nc(-c2cccc3ccccc23)cs1	none
CCC1=Nc2cc(C(=O)O)ccc2Sc2ccc(C)cc21	none
